For 39 sequences, sensor-assay potency score (higher = more potent) results are on record in the OligoGym collection.
Also: reference of the scale not given here.

The target of the first experiment is FLG. Nature of the experiment: pooled miR-30 sensor sort-seq; sequence = guide strand. The note with it: shRNA.
With TTTATCATGATGACTGTGCTTT, the sensor-assay potency score (higher = more potent) was 0.582. The same measure, in the same setting: with TTGTTCTGCTTGCACTTCTGGA the figure was -0.702; with TTGATTGTTCCTCATTACGTGT, -0.377.

The next experiment deals with FLNC. Described as above. The note with it: shRNA.
Sequence TTGATGTCCACCTTGCTTGGGC came in with a sensor-assay potency score (higher = more potent) of 0.144. In the case of TACTGCACTCGGTAGGTGCCGT, the sensor-assay potency score (higher = more potent) is -0.627. Sequence TTGAACTTGATGGAGACCTCAT came in with a sensor-assay potency score (higher = more potent) of -0.144. The sequence TTCAGTGACACGTCCGTGGAGG displayed a sensor-assay potency score (higher = more potent) of -0.25. For the sequence TTGACGGTGAAGGTGTCGTTGT, the sensor-assay potency score (higher = more potent) was -0.371. On the same count and under the same terms, to TTGAGGTCACAGGTGCTGCCGA belongs -0.595. TTGGTGACAATAGTGAAGGTGG came in with a sensor-assay potency score (higher = more potent) of 0.0613. Turning to TTTGATTTTGCTGAGGTCCAGC, the sensor-assay potency score (higher = more potent) stood at 0.0406. On to TAGGTGACTTTGCATGTCCCGT, for which the sensor-assay potency score (higher = more potent) is -0.929.

TAGGCTGACACCAAGCCTGGGT gave a sensor-assay potency score (higher = more potent) of -0.0141. Take TAGGAGACAGCATAGGTGCGAT: the sensor-assay potency score (higher = more potent) is -0.825. The same measure, in the same setting: to TTACAGGTGATCTCTGCCTTGG belongs -0.839.

On to TTGACTGCAGTCCACTGTGAAG, for which the sensor-assay potency score (higher = more potent) is -1.44. Regarding TTGAGGTGCTCATTGCACCAGC, the sensor-assay potency score (higher = more potent) is -0.419. TTGTCAGCAAACTTGATGTTGA returned a sensor-assay potency score (higher = more potent) of -0.54. As for TAGCTGACAGCACATGAGCCAT, the sensor-assay potency score (higher = more potent) was -1.71. In turn, TAGGACACAGTGTACGTGCCAT yielded a sensor-assay potency score (higher = more potent) of -0.557. As for TTGATGGTGATGGTGTACCGGC, the sensor-assay potency score (higher = more potent) was -1.25. The sequence TTGTCTGTCACATAGGTGTCTG came in with a sensor-assay potency score (higher = more potent) of -0.552. Still for that read-out and setting: to TGAGCCATCACCATTGTCCTGG belongs 0.0505; to TGAACTCTGATGACACACCGGT, 0.0555; to TAGAGCTTCAGGTCTCCCTTGC, 0.291. Sequence TTGAGGTTGAGGTCACAGGTGC came in with a sensor-assay potency score (higher = more potent) of -0.307. Turning to TTGTCGGTGATGTTGGGCCGTG, the sensor-assay potency score (higher = more potent) was -1.35.

The next experiment addresses FMNL2. Described as above. The note with it: shRNA.
In turn, TTCTGCAATTAACTCTTGCTGC returned a sensor-assay potency score (higher = more potent) of -0.158. Same read-out and setting: with TAGACTGTCTTTGAATTGCTTC the figure was 0.088; with TTATAGAGACAGATGCTGCTAT, 0.344.

For TTATCTTTAACTTGTCGTCTTC, the sensor-assay potency score (higher = more potent) came to 0.239. Sequence TTATATGCTTTCACAAACCGGA showed a sensor-assay potency score (higher = more potent) of -0.533.

In the case of TACAATATTAATAAACTGCATA, the sensor-assay potency score (higher = more potent) is -0.855. TAGCTTTACATATTTCATCAGC returned a sensor-assay potency score (higher = more potent) of -0.662. With TAATTCTGCAATTAACTCTTGC, the sensor-assay potency score (higher = more potent) was -0.103.

As to TTGAGTATTTGCATCTTTGTAG, the sensor-assay potency score (higher = more potent) is 0.305.

TTTCTCTAGCTCATGAATCTTT showed a sensor-assay potency score (higher = more potent) of -0.357. On the same count and under the same terms, to TTCTTCTTTTTCTTTGACCATT belongs -1.21; to TTCCATGAGAGCTTGTTCCTGC, 0.908.
